# In the library only some 4.7% were active in any assay of this set; here they are far more common.
# D1 potentiator = human D1 dopamine receptor positive modulation. hit rate 0.036% among 360,000. P21728. HEK293 TREx D1 cells, calcium flux, dopamine EC20 potentiation. potentiation, % at 10 µM. AID 504651; in the data active means potentiation above about 30%; further: 0% is about no effect
# D1 agonist = activates the human D1 dopamine receptor. hit rate 1% among 360,000. HEK293 T-REx D1 cells, calcium flux, agonist mode. activation, % at 2 µM. P21728; further: 0% is about no effect
#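 Tetracycline-induced HEK293 TREx D1 cells, force-coupled to calcium signalling, were dye-loaded with a no-wash calcium kit. Compound was pin-added after a 10 s baseline. Fluorescence was read kinetically at 1 cycle/s for 180 s, with calcium rises flagged as agonism.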
# TRHR ag = agonists of human TRH receptor; TRHR cells, calcium flux fluo-8, FDSS agonist mode; P34981; hit rate 0.18% among 360,000; activation, % at 2 µM; AID 493084; further: 0% is about no effect
# Target sequence (P34981 whole entry, looked up): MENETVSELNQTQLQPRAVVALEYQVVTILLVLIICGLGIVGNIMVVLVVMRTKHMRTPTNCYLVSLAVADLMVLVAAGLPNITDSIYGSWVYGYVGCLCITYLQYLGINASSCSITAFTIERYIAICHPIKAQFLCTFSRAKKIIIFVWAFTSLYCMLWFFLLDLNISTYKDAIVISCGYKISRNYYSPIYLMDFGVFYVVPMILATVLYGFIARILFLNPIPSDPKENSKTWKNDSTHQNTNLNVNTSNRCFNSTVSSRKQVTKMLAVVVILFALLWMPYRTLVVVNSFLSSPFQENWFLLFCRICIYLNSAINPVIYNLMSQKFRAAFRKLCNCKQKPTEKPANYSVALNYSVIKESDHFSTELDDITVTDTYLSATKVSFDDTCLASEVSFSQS
#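 TRHR-expressing cells loaded with fluo-8 calcium dye; 23 nL library compound pin-transferred, kinetic FDSS fluorescence (Ex 480/Em 530) recorded about 180 s for agonist-induced calcium release, before a 10 nM TRH EC20 addition for potentiator mode.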
# TRHR PAM = allosteric enhancers of human TRH receptor; AID 493056; hit rate 0.66% among 360,000; TRHR cells, fluo-8 calcium fluorescence, EC20 TRH enhancement; enhancement, % at 2 µM; in the data active means enhancement above about 30%; further: 0% is about no effect
#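 Enhancer read-out: after compound pinning and an initial kinetic agonist-mode read, an EC20 of TRH (10 nM final) was injected and fluo-8 calcium signal (Ex 480/Em 530) followed at 1 s/cycle for 100 cycles in TRHR-expressing cells.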
# D1 antagonist = antagonists of human D1 dopamine receptor; P21728; HEK293 TREx D1 cells, calcium flux, dopamine EC80; stronger effect = lower value; activity change, negative = inhibition, % at 10 µM; hit rate 3.2% among 360,000; in the data active means activity change below about -30%; further: on the % scale 0 is the no-effect control and ±100 the full control effect
#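 HEK293 T-REx cells expressing inducible, force-coupled D1 receptor; no-wash Ca dye, 30–90 min RT. Cmpd → 180 s read at 1 Hz → EC80 DA → 180 s read.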
# Numbers without * were called inactive; ! = not active in a repeat. Unless noted, no stated cut-off is given here; in the data, active means activation above about 30%; inactive means the rest.
SMILES,D1 potentiator,D1 agonist,TRHR ag,TRHR PAM,D1 antagonist
Cc1ccccc1C(=O)Nc1sc2c(c1C(=O)N1CCCCC1)CCC(C(C)(C)C)C2 (stereo unspecified),-0.3,-0.7,-0.4,2.7,-7.7
CN1CCN(c2ncc(CN3C(=O)c4ccccc4C3=O)s2)CC1,-8.0,2.6,0.5,-2.7,-11.4
CCOC(=O)/C(C#N)=C\c1ccc(N2CCN(C/C=C/c3ccccc3)CC2)cc1,-9.3,108.9*,11.9,0.2,-22.4
O=C(NCCC1=CCCCC1)C1CCN(C(=O)N2CCOc3ccccc32)CC1,0.1,0.8,-0.3,2.8,-2.3
COc1cc(C2Oc3ccccc3C=C2[N+](=O)[O-])cc(OC)c1OC (stereo unspecified),-3.0,1.3,1.1,-0.5,-21.0
COP(=O)(OC)c1nc(-c2ccc([N+](=O)[O-])cc2)oc1N1CCCCC1,-6.1,49.2*,12.1,0.6,-3.1
Nc1nc(CN2CCN(Cc3ccc4c(c3)OCO4)CC2)nc(Nc2ccccc2)n1,-9.7,2.0,-1.1,9.5,-46.5*
Fc1ccc(SCCc2ccncc2)cc1,-9.6,8.9,-0.5,-2.3,-34.2*!
CCc1ccc(CNC(=O)C(CC)n2ccc3cc(S(=O)(=O)N4CCCCC4)ccc32)cc1 (stereo unspecified),-2.1,5.6,1.0,-0.7,9.5
O=C(CCn1nnc2ccccc21)Nc1nnc(COc2ccccc2F)s1,4.1,2.9,0.3,31.7*,16.8
O=C(NCc1cccnc1)C1CC(c2ccc(F)cc2)=NO1 (stereo unspecified),-6.0,3.4,0.3,-1.8,-30.5*
O=C(N/N=C/c1cccnc1)c1ccccc1OCc1cccc(Br)c1,-1.8,5.9,-1.7,-3.0,-15.0
CCN(CC)c1ccc(/C=C2/SC(=O)N(C(C)C)C2=O)o1,-2.2,58.7*,17.2,-4.4,19.1
O=C(c1ccccc1Cl)N(Cc1ccco1)Cc1ccco1,-3.3,4.1,-1.6,-5.4,-14.0
CCc1cccc(CN2CCC(CNC(=O)Nc3ccc(Cl)cc3)CC2)c1,-7.5,38.9*,0.9,-0.2,-43.7*
CCCCCCN1C=CC=C/C1=C\C=C(C#N)C#N,6.8,63.7*,27.9,-3.4,-7.2
COc1ccc(-c2nn(C)c3sc(C(=O)N4CCN(c5ccccc5F)CC4)cc23)cc1OC,4.3,-0.5,0.4,19.1,2.0
O=C(c1cccc(S(=O)(=O)N2CCN(c3ccc(F)cc3)CC2)c1)N1CCCCCCC1,-1.7,8.6,-0.6,-4.4,-2.1
CC1(C)C(=O)N(CCN2CCC(C(=O)c3ccc(F)cc3)CC2)c2ccccc21,-7.0,7.1,-1.3,7.3,-62.3*
COc1ccc(NC(=O)CSc2nnc(CCC(=O)Nc3ccc(C)c(Cl)c3)n2C)cc1,-0.1,0.3,0.1,-1.8,10.9
O=C(O)C1CC(c2ccccc2)=NO1 (stereo unspecified),-3.2,1.7,-0.9,32.7*,4.8
CCCCNC(=S)Nc1ccc(C(F)(F)F)cc1,-5.8,22.2,0.3,-4.9,-33.3*
Cc1nc(-c2ccc([S+](=O)([O-])N3CCN([S+](=O)([O-])c4c(F)cccc4F)CC3)s2)cs1,-7.5,0.6,0.4,4.1,15.3
CCN(C(=O)c1cc(S(=O)(=O)N2CCc3ccccc32)cn1C)c1cccc(C)c1,-3.7,0.1,0.2,14.8,-8.1
CC(C)C(=O)Nc1ccc(Nc2ccccc2)cc1,-1.5,3.3,-0.3,3.7,-14.5
SMILES,D1 potentiator,D1 agonist,TRHR ag,TRHR PAM,D1 antagonist
O=[S+]([O-])(c1c(F)cccc1F)N1CCN([S+](=O)([O-])c2csc3ccccc23)CC1,-4.2,5.6,1.5,-1.9,-20.7
Oc1ccc(Cl)cc1CNCc1ccc(F)cc1,-7.8,60.5*,5.7,1.6,-15.6
S=C(NCc1cccnc1)Nc1ccc(Cl)c(Cl)c1,-4.2,27.8,2.9,-13.7,-45.6*
CCCc1cc(=O)n2[nH]c(NCc3c(F)cccc3Cl)nc2n1,-1.2,0.5,0.2,-0.6,-30.2*!
CCC1(c2ccc(F)cc2)NC(=O)N(CC(=O)N(CCC#N)c2ccccc2)C1=O (stereo unspecified),-3.5,11.9,0.0,31.2*,12.6
COc1cc(-c2noc(-c3cc(C(C)C)[nH]n3)n2)cc(OC)c1OC,2.5,1.3,0.2,-0.4,0.3
CCc1ccccc1NC(=O)Cn1c(=O)n(CCc2ccccc2)c(=O)c2sc3ccccc3c21,1.0,-1.3,-2.1,-0.2,5.7
COc1ccccc1NC(=O)Cc1ccc(-c2ccccc2)cc1,-6.0,6.2,0.7,-2.1,-39.3*

# Screening results (PubChem)
